Screening results (PubChem BioAssay)
Only a selection was taken, and hits are over-represented in it overall.
CXXC DNA block – qHTS Fluorescence Polarization Assay for Inhibitors of MLL CXXC domain - DNA interaction. Histone-lysine N-methyltransferase 2A (Homo sapiens), Q03164. MLL-CXXC / FITC-HOXA9 DNA fluorescence polarization. Potency, µM (top dose mostly 115 µM), usual class: inhibitors. actives 0.037% (n = 290,000); active means well fitted inhibition curve with a large enough effect in the polarisation, with a control signal flat, not every such curve was filed as active; inconclusive means small, poorly fitted or top-dose-only effect, or effect the other way, or a change in a side signal; inactive means no such curve, though single readings can be large or run the other way; the % refers to the polarisation
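Fluorescence polarization: 7 uM MLL-CXXC (stock) preincubated 5 min with compounds, then 50 nM fluorescein-HOX-A9 DNA (stock) added; 30 min ambient. Buffer 50 mM Tris-HCl pH 7.5, 50 mM NaCl, 1 mM DTT, 0.05% BSA.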
Menin MLL FP TR – qHTS Assay for Inhibitors Targeting the Menin-MLL Interaction in MLL Related Leukemias: Competition With Texas Red Labeled MLL-derived Mutant Peptide; Menin + Texas Red MLL mutant peptide, fluorescence polarization; O00255; Potency, µM (doses to about 61.6 µM), most hits filed as inhibitors; actives 0.23% (n = 270,000); active means well fitted inhibition curve with a large enough effect in the polarisation, with a control signal flat, not every such curve was filed as active; inconclusive means small, poorly fitted or top-dose-only effect, or effect the other way, or a change in a side signal; inactive means no such curve, though single readings can be large or run the other way; the % refers to the polarisation
Target sequence (O00255 whole entry, looked up): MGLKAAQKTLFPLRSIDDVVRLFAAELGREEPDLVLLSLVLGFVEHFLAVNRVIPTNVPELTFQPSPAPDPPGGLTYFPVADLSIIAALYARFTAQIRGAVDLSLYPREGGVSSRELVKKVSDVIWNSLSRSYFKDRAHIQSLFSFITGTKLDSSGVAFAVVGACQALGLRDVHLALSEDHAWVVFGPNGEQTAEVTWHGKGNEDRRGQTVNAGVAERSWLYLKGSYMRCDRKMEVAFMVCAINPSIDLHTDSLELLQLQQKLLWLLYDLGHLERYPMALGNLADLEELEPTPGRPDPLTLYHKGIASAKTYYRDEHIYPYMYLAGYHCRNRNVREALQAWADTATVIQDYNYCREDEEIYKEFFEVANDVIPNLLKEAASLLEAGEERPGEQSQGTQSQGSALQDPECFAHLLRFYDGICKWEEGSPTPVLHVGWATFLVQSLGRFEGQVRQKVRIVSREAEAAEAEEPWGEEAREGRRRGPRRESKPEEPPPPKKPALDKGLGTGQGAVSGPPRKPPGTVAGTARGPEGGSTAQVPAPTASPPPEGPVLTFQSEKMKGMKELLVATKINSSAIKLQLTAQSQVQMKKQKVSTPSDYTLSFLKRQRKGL
MBNL1 CUG block – qHTS Assay for Inhibitors of MBNL1-poly(CUG) RNA binding. Muscleblind-like protein 1 (Homo sapiens), Q9NR56. TR-FRET MBNL1-His/biotin-(CUG)12 binding, 665/545 ratio. Potency, µM (highest dose often 57.5 µM), usual class: inhibitors. actives 0.036% (n = 280,000). AID 2675, 2010; active means well fitted inhibition curve with a large enough effect in the signal ratio, with a control signal flat, not every such curve was filed as active; inconclusive means small, poorly fitted or top-dose-only effect, or effect the other way, or a change in a side signal; inactive means no such curve, though single readings can be large or run the other way; the % refers to the signal ratio
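MBNL1-His + Biotin-(CUG)12, cpd titration 92 nM–58 uM; Tb anti-His Ab 0.055 ng/ul, SA-XL665 5 nM (final); 60 min RT; ratiometric 665/545 nm, Ex 340 nm; normalized to buffer and full-complex controls.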
Menin-MLL FL inh – qHTS Assay for Inhibitors Targeting the Menin-MLL Interaction in MLL Related Leukemias: Competition With Fluorescein Labeled MLL-derived Peptide | Fluorescence polarization, fluorescein-MLL peptide displacement from menin | FP activity change, % at 61.4 µM | 290,000 tested, under 10 active | AID 1766, 2009; active means well fitted curve in the direction sought with a large enough effect in the polarisation, not every such curve was filed as active; inconclusive means small, poorly fitted or top-dose-only effect, or effect the other way, or a change in a side signal; inactive means no such curve, though single readings can be large or run the other way; the % refers to the polarisation
MLL CXXC Fl – qHTS Fluorescence Polarization (FP) Assay for Inhibitors of MLL CXXC domain - DNA interaction: Fluorescein FP; shares compounds with CXXC DNA block; MLL CXXC-DNA binding, fluorescein FP; Potency, µM (highest dose often 345 µM), usual class: inhibitors; actives 70% (n = 200); AID 624160, 2012; further: nearly all actives have a fitted effect of over 80% in size
MLL CXXC FP-TR – qHTS Fluorescence Polarization (FP) Assay for Inhibitors of MLL CXXC domain - DNA interaction: Texas Red FP. shares compounds with CXXC DNA block. MLL CXXC-DNA binding, Texas Red fluorescence polarization. AID 624161, 2012. Potency, µM (doses to about 345 µM), hits mostly inhibitors. actives 40% (n = 200); further: nearly all actives have a fitted effect of over 75% in size
MLL CXXC HTRF – qHTS Fluorescence Polarization (FP) Assay for Inhibitors of MLL CXXC domain - DNA interaction: HTRF Assay | MLL CXXC-DNA binding, HTRF, biochemical | Potency, µM (highest dose often 172 µM), actives largely listed as inhibitors | shares compounds with CXXC DNA block | actives 30% (n = 210); further: nearly all actives have a fitted effect of over 80% in size
Large screens that a line does not name were inactive (follow-up assays come after a bar, where shown); ! = not confirmed by another sample. Unless noted, the call rests on the fitted dose curve; in most records, active means well fitted inhibition curve with a large enough effect; inconclusive means small, poorly fitted or top-dose-only effect; inactive means no such curve, though single readings can be large or run the other way.

COc1cc(/C=C2/C(=O)NN(c3ccc(C)c(Cl)c3)C2=O)cc([N+](=O)[O-])c1O	CXXC DNA block inconclusive, Menin MLL FP TR inconclusive, MBNL1 CUG block inconclusive | MLL CXXC Fl 80µM | MLL CXXC FP-TR 113µM | MLL CXXC HTRF inactive
CCN(CC)CCOCCOC(=O)C(CC)(CC)c1ccccc1 (tested in a mixture with another compound)	none (no result: MBNL1 CUG block)
COc1ccc(C(=O)COC(=O)/C=C/c2ccc(S(=O)(=O)Nc3cccc(S(N)(=O)=O)c3)cc2)cc1	Menin MLL FP TR inconclusive, MBNL1 CUG block inconclusive
O=C1NN(c2ccccc2)C(=O)/C1=C\c1ccc2c(c1)OCO2	CXXC DNA block inconclusive | MLL CXXC Fl 28µM | MLL CXXC FP-TR inconclusive | MLL CXXC HTRF inactive
Cc1ccccc1-c1cncnc1NCc1cccs1	none (no result: CXXC DNA block, MBNL1 CUG block)
Cc1[nH]n(-c2ccccc2)c(=O)c1N=Nc1cccc(C(=O)O)c1	CXXC DNA block inconclusive, Menin MLL FP TR inconclusive | MLL CXXC Fl 14µM | MLL CXXC FP-TR inconclusive | MLL CXXC HTRF inactive
COc1cc(C=C2C(=O)c3ccccc3C2=O)ccc1O	CXXC DNA block inconclusive (no result: Menin MLL FP TR, MBNL1 CUG block) | MLL CXXC Fl 28µM | MLL CXXC FP-TR inconclusive | MLL CXXC HTRF inactive
COc1ccc(C=O)c(OC)c1	none
Cc1[nH]n(-c2ccccc2)c(=O)c1N=Nc1ccc(C(=O)O)cc1	Menin MLL FP TR inconclusive, MBNL1 CUG block inconclusive
COc1ccc2c(c1)OC(C)(C)C(c1ccccc1)C2c1ccc(OCCN2CCCC2)cc1 (stereo not given)	none (no result: MBNL1 CUG block)
COc1cc(C=C2C(=O)c3ccccc3C2=O)cc(OC)c1OC	CXXC DNA block 35µM, Menin-MLL FL inh inconclusive | MLL CXXC Fl 45µM | MLL CXXC FP-TR 142µM | MLL CXXC HTRF 97µM
CCCCCCOC(=O)C[N+](C)(C)CCOC1CC2CCC1(C)C2(C)C (stereo not given)	Menin MLL FP TR 16µM
CC(=O)N1CCN(c2ccc(NCc3ccc(C)s3)cc2)CC1	none
CC(=O)c1c(O)cccc1O	none (no result: CXXC DNA block, MBNL1 CUG block)
COC(=O)c1c(C)[nH]c(C)c1-c1cccc([N+](=O)[O-])c1	none
COC(=O)C1=C(C)N(Cc2ccccc2)C(=NCc2ccco2)N[C@H]1c1ccc(Br)cc1	CXXC DNA block inconclusive
CC1=NOC(=O)/C1=C\c1ccc(-c2ccc(Cl)c(C(=O)O)c2)o1	CXXC DNA block inconclusive | MLL CXXC Fl 20µM | MLL CXXC FP-TR 89µM | MLL CXXC HTRF 49µM
N#C/C(=C\c1ccc(C#N)cc1)C(=O)c1ccccc1	CXXC DNA block inconclusive
CCCCc1cc2c(cn1)=C(OC(=O)c1ccco1)C(C)(OC(=O)CC)C(=O)C=2 (stereo not given)	none (no result: CXXC DNA block, MBNL1 CUG block)
CCCCc1nc2c(c3c1C[C@H](C)OC3)CN(C(=O)NCc1ccco1)CC2	none (no result: CXXC DNA block, MBNL1 CUG block)
CC(C)C1OC2(C)OC(=N)C1(C#N)C(C#N)(C#N)C2c1ccccc1 (stereo not given)	CXXC DNA block 18µM, Menin-MLL FL inh inconclusive | MLL CXXC Fl 89µM | MLL CXXC FP-TR 45µM | MLL CXXC HTRF inactive
